The record followed here is PubChem BioAssay AID651920 (Broad Institute, 2012).

A short description of this assay: cytotoxicity in primary human melanocytes, dose response, cytotoxicity control, cell-based, plate reader, dry powder (AID 651920).

Potency and affinity values are given separately. The source made the active and inactive calls.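 Rule for the calls: active = compounds lowering viability with a fitted half-maximal potency at or below twice the top tested dose; inconclusive = flat fit showing 30 to 70% loss, or poor fit; inactive = the rest.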

With `CN1CCN(C2=C(Nc3ccc(F)cc3F)C(=O)c3ccccc3C2=O)CC1`, the outcome was inactive.
Consider `CC(C)N1CCN(C2=C(Nc3ccc(F)cc3F)C(=O)c3ccccc3C2=O)CC1`, for which the result was inactive.
On to `O=C1C(Nc2ccc(F)cc2)=C(N2CCCCC2)C(=O)c2ccccc21`, for which the result was inactive.
Next, `NC1=C(NS(=O)(=O)c2ccccc2)C(=O)c2ccccc2C1=O`: “inactive”; `O=C1C=C(Nc2ccccc2)C(=O)c2ccccc21`: “inactive”; `Cc1ccc(NC2=CC(=O)c3ccccc3C2=O)cc1`: “inactive”.
The value for `O=C1C(Nc2ccc(Br)cc2)=C(N2CCCCC2)C(=O)c2ccccc21` was “inactive”; that for `NC1=C(NS(=O)(=O)c2cccs2)C(=O)c2ccccc2C1=O` was “inactive”.
Turning to `O=C1C(Nc2ccc(Cl)cc2)=C(N2CCCC2)C(=O)c2ccccc21`, the result was inactive.
Next, `CCN1CCN(C2=C(Nc3ccc(F)cc3F)C(=O)c3ccccc3C2=O)CC1`: “inactive”.
The value for `NC1=C(NS(=O)(=O)c2ccc(Br)cc2)C(=O)c2ccccc2C1=O` was “inactive”.
The value for `NC1=C(NS(=O)(=O)c2ccc(Br)s2)C(=O)c2ccccc2C1=O` was “inactive”.
Turning to `O=C1C(Nc2cccc(Cl)c2)=C(N2CCCC2)C(=O)c2ccccc21`, the result was inactive.
Consider `CC(C)N1CCN(C2=C(Nc3ccc(F)cc3)C(=O)c3ccccc3C2=O)CC1`, for which the call was inactive.
